Source: PubChem BioAssay AID2284383 (EPA ToxCast)
Results filed as inconclusive are left out. Calls of active or inactive are those of the source. Rule for the calls: active = hit-call score of the fitted dose curve at least 0.9, where 1 is the maximum; inconclusive = response in the unintended direction; inactive = score below 0.9.

Biological target: human Retinoic Acid Receptor gamma (RARg) Agonism, RARG (gene 5916) (UniProt P13631)
Test: ERF_TW_NR_COA_hRARG: Eurofins (ERF) Nuclear Receptor (NR) Functional Coactivator Assay for human Retinoic Acid Receptor gamma (RARg) Agonism
Description: ERF_TW_NR_COA_hRARG is a biochemical, single-readout assay that uses extracted gene-proteins in a cell-free assay. Measurements were taken 16 hours after chemical dosing in a 96-well plate. […] It is designed to measure FRET using a type of binding reporter as detected by fluorescence intensity of AM580 with fluorimetry technology.Data from the assay component ERF_TW_NR_COA_hRARG was analyzed at the assay endpoint, ERF_TW_NR_COA_hRARG, in the positive analysis fitting direction relative to DMSO as the negative control and baseline of activity. Using a type of binding reporter, gain-of-signal activity can be used to understand changes in binding as they relate to gene RARG. To generalize the intended target to other relatable targets, this assay endpoint is annotated to the nuclear receptor intended target family, where the subfamily is non-steroidal.
Human recombinant retinoic acid receptor […] (RARgamma) receptors expressed in bacteria are used. Test compound and/or vehicle is incubated with the 25 nM receptors and binding buffer in modified Tris-HCl buffer pH 7.4 for 16 hours at 4C. Determination of the amount of complex formed is read spectrofluorimetrically (excitation:337 nm, emission:620/665 nm). Test compound-induced increase in fluorescence by 50 percent or more (>/= 50%) relative to the 0.3 uM AM580 response indicates possible RARgamma receptor agonist activity. […]

Sequence of human Retinoic Acid Receptor gamma (RARg) Agonism, RARG (gene 5916) (P13631 whole entry, looked up): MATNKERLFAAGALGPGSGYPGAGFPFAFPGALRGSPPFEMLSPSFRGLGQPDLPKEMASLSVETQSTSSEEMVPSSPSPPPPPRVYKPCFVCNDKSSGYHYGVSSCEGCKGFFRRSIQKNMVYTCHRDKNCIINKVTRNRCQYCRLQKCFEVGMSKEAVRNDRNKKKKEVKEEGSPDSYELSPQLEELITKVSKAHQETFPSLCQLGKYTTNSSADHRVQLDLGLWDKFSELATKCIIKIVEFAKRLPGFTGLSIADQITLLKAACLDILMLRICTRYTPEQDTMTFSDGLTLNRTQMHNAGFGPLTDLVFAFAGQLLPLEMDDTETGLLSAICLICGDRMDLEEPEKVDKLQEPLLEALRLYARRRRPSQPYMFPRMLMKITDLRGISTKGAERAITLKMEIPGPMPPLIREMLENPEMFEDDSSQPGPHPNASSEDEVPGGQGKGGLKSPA

Structure (SMILES): C[C@H]1C[C@@H]2[C@H]([C@@H](O)C[C@@]3(C)[C@H]2CC[C@]3(O)C(=O)CO)[C@@]2(C)C=CC(=O)C=C12
- outcome: inactive
